The experiment addresses Glucose transporter (Leishmania mexicana) (UniProt O61059). Kind of experiment: ST_JUDE_LEISH: Cytotoxicity at 2uM final concentration against transgenic Leishmania Mexicana promastigotes LmGT2 that are glucose transport deficient and complemented with the L. Mexicana glucose transporter 2. Activity is measured by DNA content using SYBR green in vitro. The class given is functional.
For the compound `O=C(/C=C/c1ccc(-c2nc3ccc(Cl)cc3[nH]2)cc1)NCc1cccc(F)c1`, the inhibition is 4.07%.

As to `Cc1onc(-c2ccccc2Cl)c1C(=O)Nc1cc(Cl)c(Cl)cc1Cl`, the inhibition is 4.95%.

Consider `O=C(Nc1cn(-c2ccc(OCc3cccc(F)c3)c(Cl)c2)c2ncncc12)c1ccncc1`, for which the inhibition came to 2.96%.

Consider `CN1CCCN(Cc2ccc(-c3ccc(NC(=O)c4ccc(Cl)cc4)cc3)cc2)CC1`, for which the inhibition was 50.7%.

`CCOc1c(CCNCCCCNCCc2ccc3ccccc3c2OCC)ccc2ccccc12`: the inhibition stood at 111%.

Consider `CSc1ccccc1NC(=S)NC1CCN(CCCCCNC(=O)/C=C/c2ccc(Cl)c(Cl)c2)CC1`, for which the inhibition amounted to 4%.

Turning to `Cc1ccc2[nH]c(NC#N)nc2c1`, the inhibition worked out at 0.78%.

`Cc1cc(=NN=Cc2ccccc2F)c2cc(F)ccc2[nH]1`: the inhibition turned out to be 0.82%.

Regarding `CN(CCc1ccccn1)Cc1ccc(-c2ccc(-c3nc4ccccc4[nH]3)s2)cc1`, the inhibition was -2.7%.

For the compound `O=C1CCCN1CCCNCc1cccc(-c2cccc(-c3nc4cc(F)ccc4[nH]3)c2)c1`, the inhibition amounted to 0.04%.

For the compound `COc1ccc(Cl)cc1C(=O)Nc1ccc(-c2nc3ccccc3[nH]2)cc1`, the inhibition came to 1.35%.

Consider `O=C(Nc1ccccc1)Nc1cccc(-c2cc(CNCCc3ccccc3)sc2-c2ccncc2)c1`, for which the inhibition stood at 4.67%.

On to `N=C(N)Nc1nc(CCCCCCCCc2csc(NC(=N)N)n2)cs1`, for which the inhibition stood at 1.03%.

Regarding `Cn1cnc(CCNC(=O)c2ccc(-c3cccc(-c4nc5ccccc5[nH]4)c3)cc2)c1`, the inhibition was -1.62%.

`CC(C)COc1ccc(Cl)cc1Cc1nc(-c2nc3ccc(N4CCN(C)CC4)nc3[nH]2)cs1`: the inhibition stood at 3.9%.

Take `Cc1cccc2nc(-c3ccc(-c4ccc(CN5CCN(c6ccncc6)CC5)cc4)s3)[nH]c12`: the inhibition is 1.09%.

Regarding `N#Cc1ccc(N2CCN(Cc3cccc(-c4cccc(-c5nc6cc(F)ccc6[nH]5)c4)c3)CC2)nc1`, the inhibition was 3.65%.

Turning to `O=C(NCCc1cccc(Cl)c1Cl)c1ccc(N2CCN(c3ccncc3)CC2)nc1`, the inhibition came to 21.8%.

Regarding `O=C(NCCc1ccccc1)N(Cc1ccccc1-c1cccc(CNCc2ccc3c(c2)OCO3)c1)C1CCN(Cc2ccccc2)CC1`, the inhibition was found to be 3.13%.

Take `Cn1c(-c2ccccc2)cc2c3c(=O)cc(C(F)(F)F)[nH]c3ccc21`: the inhibition worked out at 14.1%.

Turning to `FC(F)(F)c1ccc(N2CCCN(Cc3cccc(-c4ccccc4CNCc4ccc5c(c4)OCO5)c3)CC2)nc1`, the inhibition is -0.04%.

Take `CCCCN(CCCC)CCCN(CCCN(CCCC)CCCC)c1cc(C)nc(Nc2ccc(Br)cc2)n1`: the inhibition is -1.15%.

Regarding `Cc1ccc(-c2ccn(Cc3ccc(OCc4ccccc4)cc3)n2)cn1.Cc1ccc(-c2ccnn2Cc2ccc(OCc3ccccc3)cc2)cn1`, the inhibition came to 0.25%.

Regarding `O=C(NCCc1ccccc1)N(Cc1ccccc1-c1cccc(CNC2CCCC2)c1)C1CCN(Cc2ccccc2)CC1`, the inhibition is 6.22%.

In the case of `COc1cc2nc(N3CCC(CNC(=O)c4ccc(-c5ccc(C#N)cc5)cc4)CC3)nc(N)c2cc1OC`, the inhibition turned out to be 1.74%.

`Cc1cc(N[C@@H](Cc2ccccc2)C(=O)Nc2ccccc2)nc(NCC2CCCCC2)n1`: the inhibition is 10.7%.

`Cc1cccc2nc(-c3ccc(-c4ccc(CNCC5CCCO5)cc4)s3)[nH]c12` (stereo not given): the inhibition turned out to be 1.98%.

On to `CC(C)(C)OC(=O)N1CCC(C2CCN(C(=O)OC(C)(C)C)CC2)CC1`, for which the inhibition was -1.48%.

Regarding `O=S(=O)(Nc1cc2c(cc1O)CCNCC2)c1ccc(-c2ccc(Cl)cc2)cc1`, the inhibition is 2.34%.

In the case of `O=C(NCC1CCCCC1)c1cc(=O)c2ccccc2o1`, the inhibition turned out to be 11.7%.

On to `CC(=O)N/N=C/[C@H](CCc1ccccc1)NC(=O)[C@H](CC(C)C)NC(=O)c1cccc(OCCN2CCOCC2)c1`, for which the inhibition stood at 5.79%.

As to `CCn1ncc2c(NC3CCOCC3)c(CNC(=O)c3ccnn3C)c(C)nc21`, the inhibition was 0.31%.

For the compound `COc1ccc2nc3ccccc3c(NCCN3CCN(C)CC3)c2c1`, the inhibition came out at 4.16%.

In the case of `CC(C)CC(NC(=O)c1cc2ccccc2s1)C(=O)N1CCCCCC1c1ccc(C(C)(C)C)cc1` (stereo not given), the inhibition is -0.81%.

`CCCN1CCCN(Cc2cccc(NC(=O)c3ccc(-c4ccccc4)cc3)c2)CC1`: the inhibition is -5.12%.

Regarding `COc1ccc2[nH]ccc(=NN=Cc3cccnc3)c2c1`, the inhibition worked out at 1.2%.

For `COc1cccc(C(=O)NCc2cccs2)c1OCc1ccccc1`, the inhibition was found to be 1.15%.

`Cc1sc2ncnc(Sc3nnc(N)s3)c2c1C`: the inhibition is 1.09%.

Take `COc1ccc(CNC2CCN(C)CC2)cc1-c1ccc(S(=O)(=O)NC2CCC2)c(C)c1`: the inhibition is -0.25%.

Regarding `CC(C)Sc1nc2c(c(=O)n1Cc1ccco1)C1(CCCCC1)Cc1ccccc1-2`, the inhibition was 1.54%.

A word on the inhibition: it is the drop in the measured response relative to a control, in per cent.

Source of the values: ChEMBL document CHEMBL3433997, “St. Jude Leishmania screening dataset” (2016).
